# Test results as given in PubChem BioAssay.
# For part of these data: Entries with a potency or affinity are not part of this list. The source made the active and inactive calls.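 The calls were made as follows, unless noted: active = membrane potential signal rise above negative control mean plus 3 SD in both duplicates, also active in the earlier TRPC4 screen; inactive = the rest.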
# How the values were obtained:
# [1] = system: TRPC4 beta (transient receptor potential cation channel C4), mouse; assay: activators of mouse TRPC4 channel, confirmation, cell-based, Fluo4 calcium, HEK293 TRPC4beta/mu-opioid, duplicates, 10 µM (AID 2426;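 active = fluorescence ratio normalized to control raised more than 50% in primary screen plus both repeat runs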); details: Fluo4 calcium fluorescence, at 10 µM; active compounds read high
# [2] = system: transient receptor potential cation channel C4 beta (TRPC4), mouse; assay: activators of mouse TRPC4 channel, confirmation, cell-based, second round, Fluo4, HEK293 TRPC4beta/mu-opioid, 1 µM (AID 2461;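 active = primary screen active and over 50% activation in each of two duplicate runs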); details: Fluo4 calcium fluorescence, at 1 µM; active compounds read high
# [3] = system: TRPC4 (transient receptor potential cation channel C4 beta), mouse; assay: positive allosteric modulators of mouse TRPC4, confirmation, cell-based, second round, Fluo-4, HEK293 TRPC4beta/mu-opioid, 1 µM (AID 2554;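 active = primary screen hit whose fluorescence ratio, in both repeats, exceeds the weak agonist control mean by 3 SD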); details: DAMGO EC20, Fluo-4 calcium flux, at 1 µM; active compounds read high
# [4] = system: TRPC4 beta (transient receptor potential cation channel C4), mouse; assay: positive allosteric modulators of mouse TRPC4, confirmation, cell-based, Fluo-4, HEK293 TRPC4beta/mu-opioid (AID 2555;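 active = primary screen hit whose calcium fluorescence ratio, in both repeats, exceeds the weak agonist control mean by 3 SD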); details: DAMGO EC20, Fluo-4 calcium flux, at 10 µM; active compounds read high
# [5] = target: Short transient receptor potential channel 4 (Mus musculus) (UniProt Q9QUQ5); assay: inhibitors of mouse TRPC4 channel, confirmation, cell-based, Fluo4, HEK293 TRPC4beta/mu-opioid (AID 2636;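 active = calcium signal cut by more than 3 SD below the full-agonist control yet still positive, in both repeats and the earlier primary screen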); details: DAMGO, Fluo4 calcium flux, at 10 µM; active compounds read high
# [6] = target: Short transient receptor potential channel 4 (Mus musculus) (UniProt Q9QUQ5); assay: inhibitors of mouse TRPC4 channel, confirmation, cell-based, second round, Fluo4, HEK293 TRPC4beta/mu-opioid, 1 µM (AID 2637;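 active = calcium signal ratio cut to more than 3 SD under the fully stimulated control mean yet still positive, in both repeats and the primary screen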;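 as to inhibition: percent of integrated ratio relative to wells lacking test compound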); details: Fluo4 calcium flux, DAMGO, at 1 µM; active compounds read high
# [7] = target: Short transient receptor potential channel 4 (Mus musculus) (UniProt Q9QUQ5); assay: mouse TRPC4 channel activators, dose response, cell-based, HEK293 TRPC4/mu-opioid, Fluo-4 calcium (AID 434937;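 active = primary screen activator hit with a dose response curve and TRPC4 channel activation at any tested dose; inactive = no activation, no dose response, or not a primary hit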)
# [8] = target: Short transient receptor potential channel 4 (Mus musculus) (UniProt Q9QUQ5); assay: TRPC4 positive allosteric modulators, dose response, cell-based, HEK293 TRPC4/mu-opioid, Fluo-4 calcium, EC20 DAMGO (AID 434941;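 active = earlier screen potentiator hit that boosts the TRPC4 ion channel at some dose, with a dose response; inactive = no potentiation, no dose response, or not a prior hit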;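 also: calcium entry triggered by an EC20 dose of DAMGO at the co-expressed mu-opioid receptor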)
# [9] = target: Short transient receptor potential channel 6 (Mus musculus) (UniProt Q61143); assay: inhibition of mouse TRPC6 channel, confirmation, selectivity assay for TRPC4 inhibitor project, cell-based, HEK293, membrane potential dye, duplicate (AID 434948;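 active = active in primary screen and both duplicates, each dropping signal beyond three positive-control SD with fluorescence still positive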); details: HEK293 TRPC6, membrane potential dye fluorescence, at 10 µM, stimulated with maximal-effect acetylcholine; active compounds read high
# [10] = target: Short transient receptor potential channel 6 (Mus musculus) (UniProt Q61143); assay: activation of mouse TRPC6 channel, confirmation, selectivity assay for TRPC4 activator project, cell-based, HEK293, membrane potential dye, duplicate (AID 434950); details: HEK293 TRPC6, membrane potential fluorescence, at 10 µM; active compounds read high
# [11] = target: Short transient receptor potential channel 6 (Mus musculus) (UniProt Q61143); assay: TRPC6 potentiation by TRPC4 potentiator hits, confirmation, selectivity assay for TRPC4 potentiator project, HEK293 cells, membrane potential dye, duplicate (AID 434952;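 active = compound raising the membrane signal above positive-control mean plus 3 SD in both repeats, and a primary screen hit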); details: HEK293 TRPC6, membrane potential dye fluorescence, at 10 µM, maximal acetylcholine added after compound; active compounds read high
# [12] = target: Short transient receptor potential channel 4 (Mus musculus) (UniProt Q9QUQ5); assay: calcium flux activators in TRPC4/5HT1a cells, counter-screen for TRPC4 activator project, cell-based, second counter screen, HEK293 TRPC4/5HT1a, Fluo-4 (AID 434977;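 active = calcium signal rise above buffer-control mean plus 5 SD in both duplicates, and also a hit in the primary screen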); details: Fluo-4 calcium flux, at 10 µM; active compounds read high
# [13] = calcium flux inhibitors in TRPC4/5HT1a cells, confirmation, counter-screen for TRPC4 inhibitor project, cell-based, second counter screen, HEK293 TRPC4/5HT1a, Fluo-4 (AID 434978;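 active = primary screen active whose calcium signal fell more than 3 SD beyond the full-serotonin control mean in both duplicate plates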;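 as to outcome: serotonin given first at submaximal then at maximal dose after compound preincubation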); details: Fluo-4 calcium flux, at 10 µM, serotonin added to trigger calcium flux; active compounds read high
# [14] = system: TRPC4 (mouse), co-expressed with 5HT1a in HEK293; assay: calcium flux potentiators in TRPC4/5HT1a cells, confirmation, counter-screen for TRPC4 potentiator project, cell-based, second counter screen, HEK293 TRPC4/5HT1a, Fluo-4 (AID 434979;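 active = signal rise over 3 SD above mean of control wells given weak agonist, in both repeats and first screen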); details: Fluo-4 calcium flux, at 10 µM, serotonin added at its EC20 dose; active compounds read high
# [15] = calcium flux activation in mu-opioid HEK293 cells, confirmation, counter-screen for TRPC4 activator project, cell-based, HEK293 mu-opioid receptor line (AID 449723;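 active = hit in primary screen, with calcium signal over 5 SD above buffer well mean in both duplicates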;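 also: counter screen cells carry the mu-opioid receptor alone and lack TRPC4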); details: Fluo-4 calcium fluorescence, at 10 µM; active compounds read high
# [16] = calcium flux enhancement in mu-opioid HEK293 cells, confirmation, counter-screen for TRPC4 allosteric potentiator project, cell-based, HEK293 mu-opioid receptor line (AID 449724;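 active = calcium signal rise more than 3 SD above the low-dose agonist control mean, in both duplicate plates and the primary screen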); details: Fluo-4 calcium flux, at 10 µM, compound added before EC20 DAMGO stimulus; active compounds read high
# Short transient receptor potential channel 6 (Mus musculus), sequence (Q61143 whole entry, looked up): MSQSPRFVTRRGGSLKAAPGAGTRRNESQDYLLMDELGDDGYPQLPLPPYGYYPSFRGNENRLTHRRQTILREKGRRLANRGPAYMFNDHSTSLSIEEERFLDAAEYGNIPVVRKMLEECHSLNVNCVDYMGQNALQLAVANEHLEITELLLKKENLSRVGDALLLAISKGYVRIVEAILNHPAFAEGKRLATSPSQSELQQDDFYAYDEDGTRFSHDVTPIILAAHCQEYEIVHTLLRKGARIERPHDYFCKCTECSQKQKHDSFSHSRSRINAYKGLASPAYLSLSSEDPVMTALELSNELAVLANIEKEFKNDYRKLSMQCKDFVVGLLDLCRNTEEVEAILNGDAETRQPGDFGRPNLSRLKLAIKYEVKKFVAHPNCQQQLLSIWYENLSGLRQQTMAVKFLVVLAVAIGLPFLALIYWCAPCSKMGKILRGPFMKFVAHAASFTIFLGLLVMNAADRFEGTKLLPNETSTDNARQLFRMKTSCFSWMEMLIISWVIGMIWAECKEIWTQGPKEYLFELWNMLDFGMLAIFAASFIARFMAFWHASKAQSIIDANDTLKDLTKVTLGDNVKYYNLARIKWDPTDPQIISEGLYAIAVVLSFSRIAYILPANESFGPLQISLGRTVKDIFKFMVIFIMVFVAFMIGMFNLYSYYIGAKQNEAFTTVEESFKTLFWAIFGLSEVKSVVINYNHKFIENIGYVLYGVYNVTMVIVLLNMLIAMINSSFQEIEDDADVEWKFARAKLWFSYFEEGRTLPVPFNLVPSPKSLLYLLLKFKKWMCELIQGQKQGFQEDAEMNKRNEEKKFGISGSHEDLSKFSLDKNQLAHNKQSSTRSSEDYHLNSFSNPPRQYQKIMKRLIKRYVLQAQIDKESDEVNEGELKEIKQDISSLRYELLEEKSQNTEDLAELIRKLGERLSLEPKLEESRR
# Short transient receptor potential channel 4 (Mus musculus), sequence (Q9QUQ5 whole entry, looked up): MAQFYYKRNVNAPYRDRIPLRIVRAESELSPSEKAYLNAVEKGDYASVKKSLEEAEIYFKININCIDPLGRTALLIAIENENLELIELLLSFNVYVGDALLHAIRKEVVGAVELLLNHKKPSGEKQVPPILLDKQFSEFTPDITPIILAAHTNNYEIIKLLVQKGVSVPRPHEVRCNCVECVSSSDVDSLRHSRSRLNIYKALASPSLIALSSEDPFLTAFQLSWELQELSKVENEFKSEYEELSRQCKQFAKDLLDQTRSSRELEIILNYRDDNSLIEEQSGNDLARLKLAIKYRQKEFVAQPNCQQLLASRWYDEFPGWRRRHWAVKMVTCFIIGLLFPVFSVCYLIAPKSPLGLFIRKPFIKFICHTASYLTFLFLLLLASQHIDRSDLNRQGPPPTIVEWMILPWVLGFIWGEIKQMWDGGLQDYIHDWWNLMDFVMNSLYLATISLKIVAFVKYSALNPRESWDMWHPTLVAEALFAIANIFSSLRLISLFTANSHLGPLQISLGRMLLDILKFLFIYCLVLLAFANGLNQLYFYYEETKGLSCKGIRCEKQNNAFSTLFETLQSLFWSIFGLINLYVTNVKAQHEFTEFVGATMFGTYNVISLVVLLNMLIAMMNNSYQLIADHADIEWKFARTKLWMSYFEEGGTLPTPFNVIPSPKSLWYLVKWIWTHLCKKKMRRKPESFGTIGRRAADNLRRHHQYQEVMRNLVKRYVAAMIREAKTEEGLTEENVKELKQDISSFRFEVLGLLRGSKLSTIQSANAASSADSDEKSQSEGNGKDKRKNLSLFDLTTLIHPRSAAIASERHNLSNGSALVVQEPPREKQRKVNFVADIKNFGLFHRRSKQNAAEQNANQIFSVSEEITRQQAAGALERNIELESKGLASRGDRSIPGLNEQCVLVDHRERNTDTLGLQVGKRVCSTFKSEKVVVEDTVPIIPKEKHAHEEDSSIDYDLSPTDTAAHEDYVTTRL
Compound,outcome [1],outcome [2],outcome [3],outcome [4],inhibition [5],outcome [6],outcome [7],outcome [8],inhibition [9],outcome [10],outcome [11],outcome [12],inhibition [13],outcome [14],outcome [15],outcome [16],outcome [5],outcome [9],outcome [13],inhibition [6]
COc1ccc2c(c1)sc(N)[n+]2Cc1cc(C)cc2cccnc12,inactive,inactive,inactive,inactive,99% (active),inactive,inactive,inactive,37% (active),inactive,inactive,inactive,28.6% (active),inactive,inactive,inactive,–,–,–,–
CCOC(=O)c1c(NC(=O)/C=C/C(=O)O)sc(C)c1-c1ccc(C(C)(C)C)cc1,inactive,inactive,inactive,inactive,–,inactive,inactive,inactive,–,inactive,inactive,inactive,-6.26% (active),inactive,inactive,inactive,inactive,inactive,–,–
CCOC(=O)C1(Cc2ccccc2)CCN(CC2CC=CCC2)CC1 (stereo not given),inactive,inactive,inactive,inactive,93% (active),inactive,inactive,inactive,–,inactive,inactive,inactive,–,inactive,inactive,inactive,–,inactive,inactive,–
COC(=O)c1cccc2c1-c1ccccc1/C2=N/O,inactive,inactive,inactive,inactive,81% (active),–,inactive,inactive,–,inactive,inactive,inactive,27.9% (active),inactive,inactive,inactive,–,inactive,–,43% (active)
Cc1ccc2nc(C)c3c(c2c1)N(c1ccc(F)cc1)CC3,inactive,inactive,inactive,inactive,90% (active),–,inactive,inactive,25% (active),inactive,inactive,inactive,33.8% (active),inactive,inactive,inactive,–,–,–,71% (active)
O=C(CSc1nc2[nH]ncc2c(=O)n1-c1ccccc1Br)NCc1ccccc1Cl,inactive,inactive,inactive,inactive,–,inactive,inactive,inactive,–,inactive,inactive,inactive,–,inactive,inactive,inactive,inactive,inactive,inactive,–
CCOC(=O)C1=C(C)NC(=O)CC1c1cc2c(cc1[N+](=O)[O-])OCO2 (stereo not given),inactive,inactive,inactive,inactive,71% (active),–,inactive,inactive,–,inactive,inactive,inactive,20.2% (active),inactive,inactive,inactive,–,inactive,–,40% (active)
c1ccc(Nc2n[nH]nc2-c2ccccc2)cc1,inactive,inactive,inactive,inactive,96% (active),–,inactive,inactive,–,inactive,inactive,inactive,17.4% (active),inactive,inactive,inactive,–,inactive,–,60% (active)
CCOC(=O)C1(CCOC)CCN(C(C)CCc2ccc(OC)cc2)CC1 (stereo not given),inactive,inactive,inactive,inactive,75% (active),inactive,inactive,inactive,–,inactive,inactive,inactive,–,inactive,inactive,inactive,–,inactive,inactive,–
COCC(C)NC(C(=O)Nc1ccc(Cl)c([N+](=O)[O-])c1)c1ccccc1 (stereo not given),inactive,inactive,inactive,inactive,87% (active),inactive,inactive,inactive,–,inactive,inactive,inactive,–,inactive,inactive,inactive,–,inactive,inactive,–
c1ccc(-c2nc(NCc3ccco3)c3ccccc3n2)nc1,inactive,inactive,inactive,inactive,93% (active),–,inactive,inactive,34.5% (active),inactive,inactive,inactive,22.1% (active),inactive,inactive,inactive,–,–,–,74% (active)
Cc1nn(C)c(C)c1Sc1ccc(Br)cc1,inactive,inactive,inactive,inactive,82% (active),inactive,inactive,inactive,–,inactive,inactive,inactive,24.8% (active),inactive,inactive,inactive,–,inactive,–,–
CCn1c(=O)n(CCOC)c(=O)c2c3c(sc21)CCCC3,inactive,inactive,inactive,inactive,91% (active),–,inactive,inactive,–,inactive,inactive,inactive,16.2% (active),inactive,inactive,inactive,–,inactive,–,58% (active)
O=[N+]([O-])c1cccc(N(CC(O)CN2CCCC2)S(=O)(=O)c2ccccc2)c1 (stereo not given),inactive,inactive,inactive,inactive,101% (active),inactive,inactive,inactive,–,inactive,inactive,inactive,–,inactive,inactive,inactive,–,inactive,inactive,–
CC12CC3(C)CC(C)(C1)CC(NC(=O)N1CCCC1)(C2)C3,inactive,inactive,inactive,inactive,76% (active),inactive,inactive,inactive,–,inactive,inactive,inactive,–,inactive,inactive,inactive,–,inactive,inactive,–
